Results reported in PubChem BioAssay (NCATS).
Results filed as inconclusive are left out. The source made the active and inactive calls. Unless noted, the call rests on the fitted dose curve; in most records, active means well fitted curve in the direction sought with a large enough effect; inconclusive means small, poorly fitted or top-dose-only effect, or another doubt; inactive means no such curve, though single readings can be large; an effect the other way counts as inactive or inconclusive.

What was measured:
[1] = target: Alpha-galactosidase (Coffea arabica) (UniProt Q42656); test: Counterscreen for Glucocerebrosidase Inhibitors: qHTS Assay for Coffee Bean alpha-Galactosidase at pH 5.9 (AID 998);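 further: plate controls were uninhibited enzyme for no effect and no-enzyme basal signal for full effect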
Method in brief: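 Fluorogenic 4-MU substrate hydrolysis, 80 uM substrate and 2 nM coffee bean alpha-galactosidase, pH 5.9 citrate buffer, 20 min at room temperature, then NaOH/glycine stop. Titration 0.7 nM–77 uM, normalized to no-enzyme and enzyme controls, AC50 via Hill equation.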

[2] = Validation screen for inhibitors of Lassa infection (AID 463096; calls by dose curve; further: on the % scale 0 is the no-effect control and ±100 the full control effect)
[3] = qHTS profiling of the MIPE4 collection as inhibitors of Plasmodium falciparum (3D7) proliferation (AID 743344; call rule not given here;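 further: scaled between DMSO vehicle wells and 0.29 µM artemisinin as full inhibition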); conditions: P. falciparum 3D7 in erythrocytes, SYBR Green DNA fluorescence, 72 h; at 28.5 µM (top of the series)
Method in brief: (§1)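 Parasite DNA was quantified by SYBR Green I fluorescence (ex 485, em 535 nm) after overnight lysis in saponin/Triton buffer at room temperature. Cultures at 0.3% parasitemia and 2.5% hematocrit were first exposed to compound for 72 h at 37 C; signals were normalised to artemisinin (0.29 uM) and vehicle wells.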

[4] = qHTS profiling of the MIPE4 collection as inhibitors of Plasmodium falciparum (DD2) proliferation (Rep 2) (AID 743346; call rule not given here); conditions: P. falciparum Dd2 in erythrocytes, SYBR Green DNA, 72 h; at 28.5 µM (top of the series)
Method in brief: as §1

[5] = qHTS profiling of the MIPE4 collection as inhibitors of Plasmodium falciparum (HB3) proliferation (AID 743347; call rule not given here;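 further: plate controls were DMSO vehicle wells for no effect and artemisinin wells for full effect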); conditions: P. falciparum HB3 in erythrocytes, SYBR Green DNA, 72 h; at 28.5 µM (top of the series)
Method in brief: as §1

[6] = target: 3',5'-cyclic-AMP phosphodiesterase 4B (Homo sapiens) (UniProt Q07343); test: qHTS Assay for Inhibitors of PDE-IV (AID 607; active means well fitted activation curve with a large enough effect in the main read-out, with a control signal flat, not every such curve was filed as active; further: % of control where 0% means no effect)
Method in brief: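 Cell-based read-out of cAMP via a modified cyclic nucleotide-gated channel and membrane potential dye (535/590 nm) in HEK293 cells expressing PDE4 endogenously. Compounds tested up to 22.9 uM final; 100 uM RO 20-1724 reference.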

[7] = target: Luciferin 4-monooxygenase (Photinus pyralis) (UniProt P08659); test: Biochemical firefly luciferase enzyme assay for NPC (AID 624030);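 further: purified P. pyralis luciferase at 10 nM with luciferin and ATP substrate; 0% = DMSO and -100% = full luciferase inhibition by PTC124 control; nearly all actives have a fitted effect of over 70% in size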
Method in brief: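 Direct inhibition of firefly luciferase enzyme (10 nM final, 50 mM Tris Acetate) assessed by luminescence within 5 minutes. Percent activity scaled between DMSO and PTC124 positive control, with concentration-effect curves classified by fit quality and response.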

[8] = S16 Schwann cell viability assay (CellTiter-Glo assay) (AID 624031);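 further: native untransfected S16 rat Schwann cells; cellular ATP luminescence as a viability measure; plate controls were DMSO-treated cells for no effect and cell-free wells for full effect; nearly all actives have a fitted effect of over 70% in size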
Method in brief: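 Following overnight culture in 10% FBS DMEM, parental S16 rat Schwann cells are dosed for 24 h at 37 °C. Viability is read as CellTiter-Glo luminescence and expressed as % activity relative to DMSO (0%) and no-cell wells.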

[9] = S16 Schwann cell PMP22 intronic element firefly luciferase assay (AID 624032); further: nearly all actives have a fitted effect of over 30% in size; further: potency means the concentration at half of the fitted maximal effect
Method in brief: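 Luciferase reporter of PMP22 intronic-element expression in stably transfected S16 rat Schwann cells, read by ONE-Glo luminescence after 24 h compound exposure at 37 C. Activity scaled between DMSO (0%) and positive-control PTC124; concentration-effect curves quality-classified.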

[10] = S16 Schwann cell PMP22 intronic element beta-lactamase assay (AID 624044; calls by dose curve;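 further: 0% = DMSO and -100% = potassium clavulanate positive control; nearly all actives have a fitted effect of over 15% in size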); conditions: S16 rat Schwann cells, PMP22 element beta-lactamase FRET, 24 h; ratio activity, negative = inhibition: at 38.3 µM (top of the series) unless noted
Method in brief: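 Beta-lactamase reporter under a PMP22 intronic regulatory element in stable S16 rat Schwann cells; 24 h compound exposure. 460 nm blue signal normalized between DMSO (0%) and potassium clavulanate, with 535 nm FRET tracking viability; curves classed by r2 and response.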

[11] = test system: ATS95; test: qHTS profiling for inhibitors of Plasmodium falciparum proliferation (AID 504749);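 further: 0% = DMSO vehicle and full inhibition = artemisinin control; nearly all actives have a fitted effect of over 60% in size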; conditions: P. falciparum in erythrocytes, SYBR Green DNA, 72 h; series mostly up to 28.7 µM
Method in brief: (§2)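 In a 72 h erythrocytic culture (37 C, humidified, 5% CO2) at 2.5% hematocrit and 0.3% starting parasitemia, compounds were tested; SYBR Green I in detergent lysis buffer stained parasite DNA overnight.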

[12] = test system: CP191; test: as above; conditions: P. falciparum in erythrocytes, SYBR Green DNA, 72 h; series mostly up to 28.7 µM
Method in brief: as §2

[13] = test system: CP260; test: as above; conditions: P. falciparum in erythrocytes, SYBR Green DNA, 72 h; series mostly up to 28.7 µM
Method in brief: as §2

[14] = test system: CP291; test: as above; conditions: P. falciparum in erythrocytes, SYBR Green DNA, 72 h; series mostly up to 28.7 µM
Method in brief: as §2

[15] = test system: CP297; test: as above; conditions: P. falciparum in erythrocytes, SYBR Green DNA, 72 h; series mostly up to 28.7 µM
Method in brief: as §2

[16] = test system: CP315; test: as above; conditions: P. falciparum in erythrocytes, SYBR Green DNA, 72 h; series mostly up to 28.7 µM
Method in brief: as §2

[17] = test system: DFO2036; test: as above; conditions: P. falciparum in erythrocytes, SYBR Green DNA, 72 h; series mostly up to 28.7 µM
Method in brief: as §2

[18] = test system: Dd2; test: as above; conditions: P. falciparum in erythrocytes, SYBR Green DNA, 72 h; series mostly up to 28.7 µM
Method in brief: as §2

[19] = test system: JCK; test: as above; conditions: P. falciparum in erythrocytes, SYBR Green DNA, 72 h; series mostly up to 28.7 µM
Method in brief: as §2

[20] = test system: TAB165; test: as above; conditions: P. falciparum in erythrocytes, SYBR Green DNA, 72 h; series mostly up to 28.7 µM
Method in brief: as §2

Chain of Luciferin 4-monooxygenase (Photinus pyralis) (P08659 whole entry, looked up): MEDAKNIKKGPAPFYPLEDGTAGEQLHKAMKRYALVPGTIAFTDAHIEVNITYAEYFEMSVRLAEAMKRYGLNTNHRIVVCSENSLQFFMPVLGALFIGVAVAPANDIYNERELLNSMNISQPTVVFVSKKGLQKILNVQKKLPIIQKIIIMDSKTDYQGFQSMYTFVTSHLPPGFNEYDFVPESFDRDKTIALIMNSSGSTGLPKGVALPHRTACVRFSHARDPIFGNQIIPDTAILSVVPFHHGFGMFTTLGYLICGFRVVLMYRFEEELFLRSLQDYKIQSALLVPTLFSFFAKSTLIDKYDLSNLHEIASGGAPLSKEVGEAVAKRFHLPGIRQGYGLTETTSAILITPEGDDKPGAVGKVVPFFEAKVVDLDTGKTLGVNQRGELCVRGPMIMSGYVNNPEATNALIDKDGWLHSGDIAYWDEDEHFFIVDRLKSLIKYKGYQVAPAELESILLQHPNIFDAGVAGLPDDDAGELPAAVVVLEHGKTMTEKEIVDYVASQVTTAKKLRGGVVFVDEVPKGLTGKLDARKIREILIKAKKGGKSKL
Chain of 3',5'-cyclic-AMP phosphodiesterase 4B (Homo sapiens) (Q07343 whole entry, looked up): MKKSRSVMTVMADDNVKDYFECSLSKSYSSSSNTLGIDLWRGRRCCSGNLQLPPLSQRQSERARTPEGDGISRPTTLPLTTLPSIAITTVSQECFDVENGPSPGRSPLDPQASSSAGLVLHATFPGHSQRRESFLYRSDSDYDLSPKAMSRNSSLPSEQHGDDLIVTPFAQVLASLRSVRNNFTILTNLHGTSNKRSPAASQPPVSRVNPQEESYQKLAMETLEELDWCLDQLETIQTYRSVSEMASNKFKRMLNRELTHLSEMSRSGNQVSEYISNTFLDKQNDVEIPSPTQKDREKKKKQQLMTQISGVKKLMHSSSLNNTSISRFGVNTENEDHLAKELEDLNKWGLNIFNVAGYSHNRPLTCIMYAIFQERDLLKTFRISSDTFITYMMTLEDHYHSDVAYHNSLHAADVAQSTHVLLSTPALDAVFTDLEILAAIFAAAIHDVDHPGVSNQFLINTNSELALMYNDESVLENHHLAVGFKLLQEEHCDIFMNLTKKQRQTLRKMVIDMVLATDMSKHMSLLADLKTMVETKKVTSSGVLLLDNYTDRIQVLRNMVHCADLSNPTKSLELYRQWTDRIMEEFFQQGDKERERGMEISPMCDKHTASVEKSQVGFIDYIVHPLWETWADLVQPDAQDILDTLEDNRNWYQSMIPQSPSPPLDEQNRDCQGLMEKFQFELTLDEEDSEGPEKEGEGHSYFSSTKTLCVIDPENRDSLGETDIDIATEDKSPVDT
Chain of Alpha-galactosidase (Coffea arabica) (Q42656 whole entry, looked up): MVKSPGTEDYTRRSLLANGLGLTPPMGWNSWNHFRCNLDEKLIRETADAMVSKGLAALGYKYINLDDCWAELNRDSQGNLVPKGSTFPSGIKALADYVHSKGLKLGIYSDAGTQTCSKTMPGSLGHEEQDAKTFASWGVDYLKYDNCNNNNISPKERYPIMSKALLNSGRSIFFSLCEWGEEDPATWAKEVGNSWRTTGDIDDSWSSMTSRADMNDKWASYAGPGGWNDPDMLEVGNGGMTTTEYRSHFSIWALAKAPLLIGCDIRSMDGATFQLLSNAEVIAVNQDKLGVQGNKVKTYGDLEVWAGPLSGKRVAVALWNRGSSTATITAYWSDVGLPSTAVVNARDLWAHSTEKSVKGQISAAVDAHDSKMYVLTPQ

CN(CCOc1ccc(C[C@H](Nc2ccccc2C(=O)c2ccccc2)C(=O)O)cc1)c1ccccn1
inactive: outcome [1] | Potency [2]

O=C(NCc1ccccc1)c1csc(Nc2ccncn2)n1
30.1%: parasite growth, % of DMSO control [3]
31.7%: growth, % of control [5]
36.6%: parasite growth, % of control (lower = inhibition) [4]

CC(C)c1c(CN(C)[C@@H](C)Cc2ccccc2)n(C)n(-c2ccccc2)c1=O
inactive: Potency [6] | Potency [7] | Potency [8] | Potency [9] | Potency [11] | Potency [12] | Potency [13] | Potency [14] | Potency [15] | Potency [16] | Potency [17] | Potency [18] | Potency [19] | Potency [20]
active: ratio activity, negative = inhibition [10] -8.16% [at 17.1 µM]

CC(=O)[C@@H]1CC[C@H]2[C@H]3CC[C@H]4C[C@@H](O)CC[C@]4(C)[C@@H]3C(=O)C[C@@]12C
inactive: Potency [6]

C[C@]12CC[C@H]3[C@@H](CCC4=CC(=O)CC[C@@]43C)[C@@H]1CC[C@@H]2O
active: Potency [9] 8.09 µM
inactive: Potency [7] | Potency [8] | Potency [10] | Potency [12] | Potency [13] | Potency [14] | Potency [15] | Potency [16] | Potency [18] | Potency [19] | Potency [20]
